Source: PubChem BioAssay AID1159580 (chemical genetic matrix, 2015)
The whole screen tested about 5,500 compounds, of which about 2,000 (36%) were called active. Inconclusive results (about 18%) are left out. Cut-off read from the data, not from the text of the source: active = normalized growth mostly below about 0.91 (no sharp cut-off); inconclusive = no clear call, values can overlap the other calls; inactive = mostly above about 0.92. This is one part of the list.

Test: chemical genetic growth profiling, strain panel (AID 1159580);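 note: tested at 20 µM; growth read once vehicle control cultures reached saturation at 30 °C; 1 = growth at the plate median or of vehicle wells; lower values mean less growth of the strain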
Details: growth OD
[1] = S. cerevisiae deletion strains, locus YGR078C, strain PAC10, active compounds read low
[2] = S. cerevisiae deletion strains, locus YMR307W, strain GAS1, active compounds read low
[3] = S. cerevisiae deletion strains, locus YNL128W, strain TEP1, active compounds read low
[4] = S. cerevisiae deletion strains, locus YNL153C, strain GIM3, active compounds read low
[5] = S. cerevisiae deletion strains, locus YNL322C, strain KRE1, active compounds read low
[6] = S. cerevisiae deletion strains, locus YPL241C, strain CIN2, active compounds read low

Measured: normalized growth

Clc1cccc(N2CCNCC2)c1
inactive: S. cerevisiae deletion strains, locus YAL040C, strain CLN3, active compounds read low 0.974 | S. cerevisiae deletion strains, locus YCL061C, strain MRC1 (second series), active compounds read low 0.983 | S. cerevisiae deletion strains, locus YER002W, strain NOP16, active compounds read low 0.981 | [1] 0.996 | [2] 0.991 | [3] 0.981 | [4] 0.985 | S. cerevisiae deletion strains, locus YNL175C, strain NOP13, active compounds read low 0.97 | S. cerevisiae deletion strains, locus YNL197C, strain WHI3, active compounds read low 0.979 | S. cerevisiae deletion strains, locus YNL224C, strain SQS1, active compounds read low 0.984 | [5] 0.996 | S. cerevisiae deletion strains, locus YOR083W, strain WHI5 (second series), active compounds read low 0.962 | [6] 0.982

CCOC(=O)N=Nc1c(O)[nH]c2ccc(F)cc12
inactive: S. cerevisiae deletion strains, locus YAL013W, strain DEP1, active compounds read low 1.01 | S. cerevisiae deletion strains, locus YBR229C, strain ROT2, active compounds read low 1.01 | S. cerevisiae deletion strains, locus YDL101C, strain DUN1, active compounds read low 1.01 | S. cerevisiae deletion strains, locus YDR150W, strain NUM1, active compounds read low 1 | S. cerevisiae deletion strains, locus YEL061C, strain CIN8, active compounds read low 1.02 | [1] 1 | S. cerevisiae deletion strains, locus YGR229C, strain SMI1, active compounds read low 1 | S. cerevisiae deletion strains, locus YHR030C, strain SLT2, active compounds read low 1.06 | S. cerevisiae deletion strains, locus YHR087W, strain rtc3, active compounds read low 1.03 | S. cerevisiae deletion strains, locus YJR043C, strain POL32, active compounds read low 1 | S. cerevisiae deletion strains, locus YJR075W, strain HOC1, active compounds read low 1.02 | S. cerevisiae deletion strains, locus YKL190W, strain CNB1, active compounds read low 1.01 | S. cerevisiae deletion strains, locus YLR039C, strain RIC1, active compounds read low 1.02 | S. cerevisiae deletion strains, locus YLR058C, strain SHM2 (second series), active compounds read low 0.997 | S. cerevisiae deletion strains, locus YLR085C, strain ARP6, active compounds read low 1.01 | S. cerevisiae deletion strains, locus YLR262C, strain YPT6, active compounds read low 1.01 | S. cerevisiae deletion strains, locus YML094W, strain GIM5, active compounds read low 1.05 | S. cerevisiae deletion strains, locus YMR219W, strain ESC1, active compounds read low 0.999 | S. cerevisiae deletion strains, locus YMR263W, strain SAP30, active compounds read low 0.976 | [2] 0.933 | [3] 1.02 | [4] 1 | S. cerevisiae deletion strains, locus YNL298W, strain CLA4 (second series), active compounds read low 0.998 | [5] 1.02 | S. cerevisiae deletion strains, locus YNR030W, strain Alg12, active compounds read low 1.01 | S. cerevisiae deletion strains, locus YOL006C, strain TOP1, active compounds read low 1.03 | S. cerevisiae deletion strains, locus YPL055C, strain LGE1, active compounds read low 1.04 | [6] 0.889 | S. cerevisiae deletion strains, locus YPR135W, strain CTF4, active compounds read low 1.08 | S. cerevisiae strains, strain wild type, active compounds read low 1
